Bioassay records (PubChem BioAssay)
The full list was thinned out, with hits kept by preference.
IDE exosite inh: displaces the probe from the exo-site of human IDE; purified IDE, FL-6b probe fluorescence polarization; active compounds read low; P14735; z-score at 20 µM; actives 6.3% (n = 17,000);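 active = z-score of -3 or lower, meaning strong loss of probe binding signal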;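 also: His-tagged human IDE residues 42-1019 made in E. coli with 30 nM FL-6b probe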
An asterisk follows results filed as active.

SMILES	IDE exosite inh
O=C(Cc1ccccn1)N1CCCCN2[C@H](C1)[C@H](c1ccc(Br)cc1)[C@@H]2CO	4.4
O=C(Cc1cccnc1)N1CCCCN2[C@H](C1)[C@@H](c1ccc(C#CC3CCCC3)cc1)[C@@H]2CO	4.7
CCCC#Cc1ccc([C@H]2[C@@H](CO)N3CCCCN(C(=O)Cc4ccccn4)C[C@H]23)cc1	-1.4
O=C(Cc1ccccn1)N1CCCCN2[C@H](CO)[C@H](c3ccc(-c4ccccc4)cc3)[C@H]2C1	-4.7*
O=C(Cc1ccccn1)N1CCCCN2[C@H](CO)[C@@H](c3ccc(-c4ccc(F)cc4)cc3)[C@@H]2C1	0.033
O=C(Cc1cccnc1)N1CCCCN2[C@H](CO)[C@H](c3ccc(C#CC4CCCC4)cc3)[C@@H]2C1	1.4
O=C(Cc1ccccn1)N1CCCCN2[C@H](CO)[C@@H](c3ccc(-c4ccccc4F)cc3)[C@H]2C1	-0.28
N#Cc1cccc(-c2ccc([C@H]3[C@@H](CO)N4CCCCN(C(=O)Cc5ccccc5)C[C@H]34)cc2)c1	3.1
O=C(Cc1ccncc1)N1CCCCN2[C@H](C1)[C@@H](c1ccc(C#Cc3ccccc3F)cc1)[C@@H]2CO	-1.8
O=C(Cc1ccccn1)N1CCCCN2[C@@H](CO)[C@@H](c3ccc(-c4ccccc4F)cc3)[C@@H]2C1	-5.6*
O=C(O)[C@H]1[C@H](CO)[C@H]2Cn3c(ccc(C4=CCCCC4)c3=O)[C@@H]1N2C(=O)Cc1ccccn1	1.1
CN(C)CC#Cc1ccc([C@@H]2[C@H](CO)N3CCCCN(C(=O)Cc4ccccn4)C[C@@H]23)cc1	-0.7
O=C(Cc1cccnc1)N1CCCCN2[C@H](CO)[C@H](c3ccc(/C=C/c4ccccc4)cc3)[C@@H]2C1	-11*
O=C1CNC[C@@H]2[C@H](c3ccc(Br)cc3)[C@H](CO)N12	-0.043
O=C(Cc1ccccn1)N1CCCCN2[C@H](CO)[C@@H](c3ccc(Br)cc3)[C@H]2C1	-0.92
O=C(Cc1ccccn1)N1CCCCN2[C@H](CO)[C@H](c3ccc(-c4ccccc4F)cc3)[C@H]2C1	-4.4*
O=C(Cc1ccncc1)N1CCCCN2[C@@H](CO)[C@H](c3ccc(C#Cc4ccccc4F)cc3)[C@@H]2C1	-0.41
C/C=C/c1ccc([C@@H]2[C@@H](CO)N3CCCCN(C(=O)Cc4cccnc4)C[C@H]23)cc1	1.3
O=C(Cc1cccnc1)N1CCCCN2[C@@H](CO)[C@H](c3ccc(/C=C/c4ccccc4)cc3)[C@@H]2C1	-9.2*
O=C(O)[C@H]1[C@H](CO)[C@H]2Cn3c(ccc(-c4ccncc4)c3=O)[C@@H]1N2S(=O)(=O)c1ccccc1F	0.78
O=C(Cc1cccnc1)N1CCCCN2[C@H](C1)[C@H](c1ccc(C#CC3(O)CCCC3)cc1)[C@@H]2CO	-0.69
O=C(Cc1ccccc1)N1CCCCN2[C@H](C1)[C@H](c1ccc(-c3ccccc3)cc1)[C@@H]2CO	2.2
O=C(Cc1cccnc1)N1CCCCN2[C@H](C1)[C@H](c1ccc(/C=C/c3ccccc3)cc1)[C@@H]2CO	-5.5*
COC(=O)[C@H]1[C@H](CO)[C@H]2Cn3c(ccc(-c4cccc(C(=O)N(C)C)c4)c3=O)[C@@H]1N2C(=O)NC(C)C	0.78
N#Cc1cccc(-c2ccc([C@@H]3[C@H]4CN(C(=O)Cc5ccncc5)CCCCN4[C@H]3CO)cc2)c1	1
SMILES	IDE exosite inh
O=C(Cc1ccccc1)N1CCCCN2[C@@H](CO)[C@@H](c3ccc(C#Cc4ccccc4)cc3)[C@@H]2C1	-1.3
O=C(Cc1ccccn1)N1CCCCN2[C@H](CO)[C@H](c3ccc(-c4ccc(F)cc4)cc3)[C@H]2C1	3.2
CCCC#Cc1ccc([C@@H]2[C@@H](CO)N3CCCCN(C(=O)Cc4ccccn4)C[C@@H]23)cc1	3.6
O=C(Cc1ccccn1)N1CCCCN2[C@H](C1)[C@@H](c1ccc(C#Cc3ccccc3)cc1)[C@@H]2CO	-6.3*
CCCC#Cc1ccc([C@H]2[C@H](CO)N3CCCCN(C(=O)Cc4ccccn4)C[C@@H]23)cc1	0.65
CCCNC(=O)N1[C@@H]2c3ccc(-c4ccccc4OC)c(=O)n3C[C@H]1[C@H](CO)[C@H]2C(=O)OC	0.23
N#Cc1cccc(-c2ccc([C@H]3[C@@H](CO)N4CCCCN(C(=O)Cc5ccccc5)C[C@@H]34)cc2)c1	2.5
O=C(Cc1ccncc1)N1CCCCN2[C@H](CO)[C@H](c3ccc(C#Cc4ccccc4F)cc3)[C@@H]2C1	-4.3*
COc1ccc(C#Cc2ccc([C@@H]3[C@H]4CN(C(=O)Cc5ccccc5)CCCCN4[C@H]3CO)cc2)cc1	2.8
O=C(Cc1ccccc1)N1CCCCN2[C@H](CO)[C@H](c3ccc(C#Cc4ccccc4)cc3)[C@@H]2C1	-1.9
C/C=C/c1ccc([C@@H]2[C@H]3CN(C(=O)Cc4ccncc4)CCCCN3[C@H]2CO)cc1	2.8
O=C(Cc1ccccn1)N1CCCCN2[C@H](C1)[C@@H](c1ccc(-c3ccccc3)cc1)[C@@H]2CO	-1.2
C/C=C/c1ccc([C@@H]2[C@H]3CN(C(=O)Cc4cccnc4)CCCCN3[C@H]2CO)cc1	0.34
COCC#Cc1ccc([C@@H]2[C@H]3CN(C(=O)Cc4ccccn4)CCCCN3[C@H]2CO)cc1	-0.48
